What is called AC50 is the concentration at which the activity in the assay is half-maximal.

Experiment [1] has as its target human Matrix Metalloproteinase-9 (MMP9), MMP9 (gene 4318) (UniProt P14780). The experiment can be described thus: NVS_ENZ_hMMP9: NovaScreen (NVS) Enzymatic Assay for human Matrix Metalloproteinase-9 (MMP9) (AID 2283190).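 Further: cell-free recombinant MMP9 protease activity read by fluorescent substrate signal; active means inhibition seen as loss of fluorescence signal versus DMSO.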 In a few lines:
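Inhibition was scored as loss of fluorescence signal against DMSO controls. The recombinant protease was exposed to chemicals for 1 hour before reading; initial testing used 25 uM in duplicate.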

Experiment [2] addresses human Phosphodiesterase 10 (PDE10), PDE10A (gene 10846) (UniProt Q9Y233). The experiment can be described thus: NVS_ENZ_hPDE10: NovaScreen (NVS) Enzymatic Assay for human Phosphodiesterase 10 (PDE10) (AID 2283195). In a few lines: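 Fluorescence readout after mobility-shift separation of substrate and product, 1 h reaction with recombinant human enzyme. Single-concentration duplicates at 25 uM, then concentration-response up to 50 uM for chemicals reaching threshold; DMSO baseline.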

The target in experiment [3] is human Phosphoinositide 3-kinase alpha (PI3Ka), PIK3CA (gene 5290) (UniProt P42336). In words: NVS_ENZ_hPI3Ka: NovaScreen (NVS) Enzymatic Assay for human Phosphoinositide 3-kinase alpha (PI3Ka) (AID 2283196). In outline:
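Chemicals were first screened at 25 uM in duplicate, then hits were run as concentration series up to 50 uM. Enzyme activity was measured by fluorescence after mobility-shift separation, with loss of signal relative to DMSO taken as activity.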

Experiment [4] deals with Serine/threonine-protein phosphatase PP1-alpha catalytic subunit (Homo sapiens) (UniProt P62136). The experiment can be described thus: NVS_ENZ_hPPP1CA: NovaScreen (NVS) Enzymatic Assay for human Protein Phosphatase 1 Aatalytic subunit Alpha (PPP1CA) (AID 2283200). In outline:
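Chemicals were first screened in duplicate at 25 uM, and those passing threshold (e.g. 30% inhibition) were run as concentration series to 50 uM. Cell-free recombinant protein, 1.33 h read, fluorescent substrate/product mobility-shift detection, normalised to DMSO.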

The target of experiment [5] is human Phosphodiesterase 4A1 (PDE4A1), PDE4A (gene 5141) (UniProt P27815). The experiment can be described thus: NVS_ENZ_hPDE4A1: NovaScreen (NVS) Enzymatic Assay for human Phosphodiesterase 4A1 (PDE4A1) (AID 2283191). In outline:
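Fluorescent substrate turnover by recombinant PDE4A1 read after 1 h by mobility-shift separation. Primary duplicate screen at 25 uM; hits retested in concentration series with a 50 uM maximum, relative to DMSO.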

For experiment [6], the target named is human Protein Tyrosine Phosphatase Non-receptor Type 1 (PTPN1), PTPN1 (gene 5770) (UniProt P18031). In words: NVS_ENZ_hPTPN1: NovaScreen (NVS) Enzymatic Assay for human Protein Tyrosine Phosphatase Non-receptor Type 1 (PTPN1) (AID 2283201). In a few lines:
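Chemicals were first tested in duplicate at 25 uM, and those passing threshold went on to singleton concentration series topping at 50 uM. Recombinant enzyme, specific substrate, product separated by mobility shift, fluorescence read at 1.33 h; activity loss relative to DMSO.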

Experiment [7] addresses cAMP-dependent protein kinase catalytic subunit alpha (Homo sapiens) (UniProt P17612). In words: NVS_ENZ_hPKA: NovaScreen (NVS) Enzymatic Assay for human Protein Kinase A (PKA) (AID 2283192). In a few lines: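 Cell-free kinase activity read by fluorescence after mobility-shift separation of substrate and product, 1 h post-dosing. Single-concentration duplicate screen (25 uM) preceded singleton concentration series (top 50 uM); loss of signal versus DMSO.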

Experiment [8] addresses human Phosphodiesterase 5 (PDE5), PDE5A (gene 8654) (UniProt O76074). In words: NVS_ENZ_hPDE5: NovaScreen (NVS) Enzymatic Assay for human Phosphodiesterase 5 (PDE5) (AID 2283194). In outline:
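Screening began in duplicate at 25 uM, with actives taken into concentration-response. Enzyme activity of recombinant PDE5 toward its substrate was measured at 1 h by fluorescence mobility-shift detection, relative to DMSO controls.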

Experiment [9] deals with human Protein Phosphatase, Mg2+/Mn2+ Dependent 1A (PPM1A), PPM1A (gene 5494) (UniProt P35813). The experiment can be described thus: NVS_ENZ_hPPM1A: NovaScreen (NVS) Enzymatic Assay for human Protein Phosphatase, Mg2+/Mn2+ Dependent 1A (PPM1A) (AID 2283198). In a few lines:
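Primary screen in duplicate at 25 uM, with actives then titrated to a maximum of 50 uM. Recombinant PPM1A dephosphorylation of fluorescent substrate measured at 1 h, with substrate and product separated by mobility shift; inhibition fitted against DMSO.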

Experiment [10] concerns the target human Mitogen- and Stress-activated Protein Kinase-1 (Msk1), RPS6KA5 (gene 9252) (UniProt O75582). In words: NVS_ENZ_hMsk1: NovaScreen (NVS) Enzymatic Assay for human Mitogen- and Stress-activated Protein Kinase-1 (Msk1) (AID 2283187). In a few lines: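 Chemicals first run in duplicate at 25 uM, with actives followed up in singleton concentration series to 50 uM maximum. Enzyme activity came from substrate/product mobility-shift separation with fluorescence detection after 1 h incubation of the recombinant protein.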

Inconclusive results are not listed. Activity calls are given as the source filed them. How the source made its calls: active means hit-call score of the fitted dose curve at least 0.9, where 1 is the maximum; inconclusive means response in the unintended direction; inactive means score below 0.9.

Chain of Serine/threonine-protein phosphatase PP1-alpha catalytic subunit (Homo sapiens) (P62136 whole entry, looked up): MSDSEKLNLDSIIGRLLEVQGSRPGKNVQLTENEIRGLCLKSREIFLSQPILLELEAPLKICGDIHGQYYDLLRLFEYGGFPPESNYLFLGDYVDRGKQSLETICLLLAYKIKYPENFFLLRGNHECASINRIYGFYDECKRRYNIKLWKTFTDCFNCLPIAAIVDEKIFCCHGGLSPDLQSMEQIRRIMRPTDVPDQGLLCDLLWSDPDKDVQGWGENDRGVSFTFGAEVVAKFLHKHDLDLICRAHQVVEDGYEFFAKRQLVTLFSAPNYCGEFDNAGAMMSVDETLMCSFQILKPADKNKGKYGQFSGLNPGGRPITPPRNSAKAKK
Chain of human Phosphodiesterase 4A1 (PDE4A1), PDE4A (gene 5141) (P27815 whole entry, looked up): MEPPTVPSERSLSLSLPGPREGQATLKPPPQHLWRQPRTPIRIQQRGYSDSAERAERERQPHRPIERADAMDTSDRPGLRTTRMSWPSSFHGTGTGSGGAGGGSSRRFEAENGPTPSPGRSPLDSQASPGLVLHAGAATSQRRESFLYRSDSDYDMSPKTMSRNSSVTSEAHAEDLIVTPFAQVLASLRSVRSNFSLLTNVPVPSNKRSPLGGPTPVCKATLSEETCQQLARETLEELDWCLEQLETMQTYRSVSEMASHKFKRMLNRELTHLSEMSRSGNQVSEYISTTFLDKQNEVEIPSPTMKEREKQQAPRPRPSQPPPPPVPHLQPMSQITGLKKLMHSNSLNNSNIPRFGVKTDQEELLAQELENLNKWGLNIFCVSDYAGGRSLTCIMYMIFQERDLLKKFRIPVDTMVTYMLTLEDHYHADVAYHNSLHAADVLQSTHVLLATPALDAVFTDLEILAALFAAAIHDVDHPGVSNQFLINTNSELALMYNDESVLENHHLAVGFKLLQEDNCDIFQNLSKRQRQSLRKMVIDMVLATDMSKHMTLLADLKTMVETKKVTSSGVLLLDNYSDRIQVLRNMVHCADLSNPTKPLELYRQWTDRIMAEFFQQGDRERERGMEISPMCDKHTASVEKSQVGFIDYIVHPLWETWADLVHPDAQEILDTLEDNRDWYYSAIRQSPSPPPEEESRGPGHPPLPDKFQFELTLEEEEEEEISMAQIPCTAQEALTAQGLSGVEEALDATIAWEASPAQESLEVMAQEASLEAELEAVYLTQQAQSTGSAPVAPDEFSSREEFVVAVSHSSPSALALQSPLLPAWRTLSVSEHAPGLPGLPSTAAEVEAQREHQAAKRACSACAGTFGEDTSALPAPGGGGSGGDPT
Chain of human Phosphodiesterase 10 (PDE10), PDE10A (gene 10846) (Q9Y233 whole entry, looked up): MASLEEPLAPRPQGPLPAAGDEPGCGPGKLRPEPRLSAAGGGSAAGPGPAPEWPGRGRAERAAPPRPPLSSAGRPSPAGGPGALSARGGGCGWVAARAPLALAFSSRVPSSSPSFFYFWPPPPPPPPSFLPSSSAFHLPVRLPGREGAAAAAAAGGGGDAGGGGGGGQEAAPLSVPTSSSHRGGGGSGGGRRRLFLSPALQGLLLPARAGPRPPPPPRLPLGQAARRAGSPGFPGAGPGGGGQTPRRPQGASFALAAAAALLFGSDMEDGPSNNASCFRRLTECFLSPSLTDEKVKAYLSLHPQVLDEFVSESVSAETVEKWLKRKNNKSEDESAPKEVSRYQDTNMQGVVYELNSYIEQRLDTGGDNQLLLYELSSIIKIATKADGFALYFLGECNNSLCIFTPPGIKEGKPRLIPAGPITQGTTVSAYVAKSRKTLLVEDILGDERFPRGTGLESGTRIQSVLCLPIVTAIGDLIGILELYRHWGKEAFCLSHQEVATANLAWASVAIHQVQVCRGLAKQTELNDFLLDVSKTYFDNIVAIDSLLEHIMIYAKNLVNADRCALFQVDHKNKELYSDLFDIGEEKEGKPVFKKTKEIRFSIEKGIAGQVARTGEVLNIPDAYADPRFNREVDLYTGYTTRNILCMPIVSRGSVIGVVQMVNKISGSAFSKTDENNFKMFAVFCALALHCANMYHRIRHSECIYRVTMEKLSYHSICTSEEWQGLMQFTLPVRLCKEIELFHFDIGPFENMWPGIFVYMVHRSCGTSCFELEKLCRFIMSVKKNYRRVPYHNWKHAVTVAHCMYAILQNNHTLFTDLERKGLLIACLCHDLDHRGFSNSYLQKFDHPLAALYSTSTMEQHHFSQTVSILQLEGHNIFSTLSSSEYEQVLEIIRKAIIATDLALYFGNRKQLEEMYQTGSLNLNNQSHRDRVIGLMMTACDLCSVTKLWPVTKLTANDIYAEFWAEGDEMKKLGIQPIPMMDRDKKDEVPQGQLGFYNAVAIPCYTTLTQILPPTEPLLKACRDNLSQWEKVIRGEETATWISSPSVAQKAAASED
Chain of human Protein Tyrosine Phosphatase Non-receptor Type 1 (PTPN1), PTPN1 (gene 5770) (P18031 whole entry, looked up): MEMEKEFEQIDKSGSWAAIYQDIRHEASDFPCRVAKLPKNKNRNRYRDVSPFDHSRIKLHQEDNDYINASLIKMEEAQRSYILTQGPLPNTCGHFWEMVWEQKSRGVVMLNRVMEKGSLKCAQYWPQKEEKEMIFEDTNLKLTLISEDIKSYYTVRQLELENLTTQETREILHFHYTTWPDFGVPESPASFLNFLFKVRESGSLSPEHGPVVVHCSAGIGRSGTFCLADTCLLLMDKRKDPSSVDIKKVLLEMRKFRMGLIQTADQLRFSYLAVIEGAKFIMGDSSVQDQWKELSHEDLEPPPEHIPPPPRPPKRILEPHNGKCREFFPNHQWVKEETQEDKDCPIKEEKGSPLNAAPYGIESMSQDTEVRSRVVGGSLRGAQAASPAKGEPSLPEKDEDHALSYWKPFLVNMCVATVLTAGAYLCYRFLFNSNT
Chain of human Protein Phosphatase, Mg2+/Mn2+ Dependent 1A (PPM1A), PPM1A (gene 5494) (P35813 whole entry, looked up): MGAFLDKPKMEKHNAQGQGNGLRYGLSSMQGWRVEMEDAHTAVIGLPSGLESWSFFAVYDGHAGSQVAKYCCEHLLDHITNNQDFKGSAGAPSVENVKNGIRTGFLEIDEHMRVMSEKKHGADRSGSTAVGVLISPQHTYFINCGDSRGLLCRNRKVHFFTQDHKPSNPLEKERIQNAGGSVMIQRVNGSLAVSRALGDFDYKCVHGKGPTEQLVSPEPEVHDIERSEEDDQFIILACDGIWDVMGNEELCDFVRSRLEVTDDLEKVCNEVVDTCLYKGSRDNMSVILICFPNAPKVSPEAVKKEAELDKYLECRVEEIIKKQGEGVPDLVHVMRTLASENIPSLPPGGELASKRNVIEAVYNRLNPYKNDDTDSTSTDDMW
Chain of human Phosphoinositide 3-kinase alpha (PI3Ka), PIK3CA (gene 5290) (P42336 whole entry, looked up): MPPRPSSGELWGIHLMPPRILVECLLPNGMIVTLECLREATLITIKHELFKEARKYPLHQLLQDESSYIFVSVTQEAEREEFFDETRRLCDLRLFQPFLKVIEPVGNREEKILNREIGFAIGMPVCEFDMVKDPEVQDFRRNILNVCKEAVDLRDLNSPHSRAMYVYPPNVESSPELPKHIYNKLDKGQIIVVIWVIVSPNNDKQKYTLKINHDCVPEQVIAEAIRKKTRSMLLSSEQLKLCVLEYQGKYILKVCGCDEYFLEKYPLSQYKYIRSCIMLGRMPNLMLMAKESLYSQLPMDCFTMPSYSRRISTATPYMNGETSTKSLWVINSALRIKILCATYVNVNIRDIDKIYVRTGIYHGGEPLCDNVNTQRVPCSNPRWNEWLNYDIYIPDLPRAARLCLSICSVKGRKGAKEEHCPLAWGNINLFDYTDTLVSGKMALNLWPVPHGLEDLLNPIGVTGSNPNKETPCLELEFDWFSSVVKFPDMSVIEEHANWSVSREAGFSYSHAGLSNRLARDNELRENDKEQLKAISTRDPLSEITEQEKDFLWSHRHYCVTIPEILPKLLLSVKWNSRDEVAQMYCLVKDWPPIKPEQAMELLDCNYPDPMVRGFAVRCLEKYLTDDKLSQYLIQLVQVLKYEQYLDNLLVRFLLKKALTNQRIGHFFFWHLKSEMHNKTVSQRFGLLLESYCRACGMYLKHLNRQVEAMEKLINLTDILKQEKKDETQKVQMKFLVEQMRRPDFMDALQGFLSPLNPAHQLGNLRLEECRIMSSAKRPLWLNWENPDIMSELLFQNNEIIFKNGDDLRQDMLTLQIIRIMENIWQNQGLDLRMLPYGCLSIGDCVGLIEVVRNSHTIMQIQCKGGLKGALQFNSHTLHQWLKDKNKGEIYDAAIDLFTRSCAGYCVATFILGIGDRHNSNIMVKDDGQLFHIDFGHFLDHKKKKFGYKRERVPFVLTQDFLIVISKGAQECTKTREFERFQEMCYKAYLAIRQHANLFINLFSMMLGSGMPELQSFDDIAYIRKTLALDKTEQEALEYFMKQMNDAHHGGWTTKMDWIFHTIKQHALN
Chain of human Matrix Metalloproteinase-9 (MMP9), MMP9 (gene 4318) (P14780 whole entry, looked up): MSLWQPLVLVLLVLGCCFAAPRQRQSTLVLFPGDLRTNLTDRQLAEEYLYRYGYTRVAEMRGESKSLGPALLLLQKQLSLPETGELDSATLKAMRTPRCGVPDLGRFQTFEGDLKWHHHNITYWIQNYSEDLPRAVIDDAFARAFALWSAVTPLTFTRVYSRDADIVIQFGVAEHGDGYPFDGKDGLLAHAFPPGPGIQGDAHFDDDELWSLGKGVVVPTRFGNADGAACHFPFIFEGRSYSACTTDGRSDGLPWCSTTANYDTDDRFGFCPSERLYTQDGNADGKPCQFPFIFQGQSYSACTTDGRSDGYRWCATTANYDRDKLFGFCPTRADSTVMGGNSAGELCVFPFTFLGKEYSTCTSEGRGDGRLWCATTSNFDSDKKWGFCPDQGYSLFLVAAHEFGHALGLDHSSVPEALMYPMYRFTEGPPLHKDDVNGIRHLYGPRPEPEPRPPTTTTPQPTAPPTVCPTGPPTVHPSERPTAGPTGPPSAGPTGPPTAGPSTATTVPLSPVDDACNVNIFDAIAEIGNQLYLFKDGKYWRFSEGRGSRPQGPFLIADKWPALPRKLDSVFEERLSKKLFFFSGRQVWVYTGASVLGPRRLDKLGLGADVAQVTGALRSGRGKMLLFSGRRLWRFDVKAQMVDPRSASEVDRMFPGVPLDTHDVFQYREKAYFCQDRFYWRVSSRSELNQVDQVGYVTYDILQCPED

As to `CCCCCCCCCCCCCC[N+](C)(C)C`, the call in experiment [1] and in [2] was inactive. Further, the AC50 in experiment [3] was 8.66 µM (active).
In the case of `CC(C)(C)c1cccc(C(C)(C)C)c1O`, the compound was called inactive in experiment [4].
With `CCCCCCCCCCCCCCCS(=O)(=O)Oc1ccccc1`, in experiment [5], the call was inactive.
With `CCCCOCCO`, the compound was called inactive in [4].
As for `CCC(=C(c1ccc(O)cc1)c1ccc(OCCN(C)C)cc1)c1ccccc1`, the call in [6] was inactive.
For the compound `O=C(O)Cc1cc(I)c(Oc2cc(I)c(O)c(I)c2)c(I)c1`, the AC50 in experiment [5] was 0.0269 µM (active); in [8] it was 9.05 µM (active); in experiment [2], 8.91 µM (active). For the same compound, the call in experiment [7] was inactive.
As for `CN1CCC[C@H]1c1cccnc1`, in experiment [4], the result was inactive.
Take `CC(O)CO` (stereo unspecified): the call in experiment [8] was inactive.
Take `CCCCCCC(=O)O`: the call in [8] and in experiment [9] was inactive.
With `CC(C)(C)CC(C)(C)c1ccc(O)c(-n2nc3ccccc3n2)c1`, the compound was called inactive in experiment [10].
